# Experimental data reported in the supplement of paper PMC10849652.
# Targets with a hit are over-represented here; the source holds about 7,900 in all. About 0.6% of all pairs of compound and target were hits. Unmarked numbers belong to inactive results.
# Experiments:
# Assay in all cases: log2 fold change, soluble protein after heating vs DMSO (PISA); higher = thermal stabilisation; K562 cells, 10 uM, 30 min; active = over 0.2 and 3.5 SD of the protein, either way, in both replicates (recomputed)
# [1] = compound: CC1=C(C=C(C=C1)NC(=O)C2=CC(=CC=C2)C(C)(C)C#N)NC3=CC4=C(C=C3)N=CN(C4=O)C
# Procedure, shortened: (§1)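 K562 cells at 2×10^6 cells/mL were given 10 μM compound for 30 min. Aliquots then went through 3 min of heating across 48°C-58°C, were pooled, and were extracted in PBS with 0.5% NP-40 at 4°C, and the supernatant after 21,000xg for 90 min was quantified by TMTpro 16plex LC-MS/MS with channel sums equalised. Thermal stability relative to control samples, from duplicates, is given as log2 fold change.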
# [2] = compound: CC1=C(C=C(C=C1)NC(=O)C2=CC(=CC=C2)N(C)C)NC(=O)C3=CC=C(C=C3)O
# Procedure, shortened: as §1
# [3] = compound: CC1=CC=C(C=C1)SC2=C3C=C(SC3=CN=C2)C(=O)N
# Procedure, shortened: as §1
# [4] = compound: CC1=NC(=CC=C1)C2=C(N=C(N2)C(C)(C)C)C3=CC4=NC=CN=C4C=C3
# Procedure, shortened: as §1
# Nexturastat A = compound: CCCCN(Cc1ccc(C(=O)NO)cc1)C(=O)Nc1ccccc1 [Nexturastat A]
# Procedure, shortened: as §1
# vemurafenib = compound: CCCS(=O)(=O)Nc1ccc(F)c(C(=O)c2c[nH]c3ncc(-c4ccc(Cl)cc4)cc23)c1F [vemurafenib]
# Procedure, shortened: as §1
# [5] = compound: CCCS(=O)(=O)Nc1ccc(F)c(C(=O)c2c[nH]c3ncc(Cl)cc23)c1F
# Procedure, shortened: as §1
# [6] = compound: CCCc1cc(C)[nH]c(=O)c1CNC(=O)c1cc(-c2ccnc(N3CCN(C)CC3)c2)cc2c1cnn2C(C)C
# Procedure, shortened: as §1
# givinostat = compound: CCN(CC)Cc1ccc2cc(COC(=O)Nc3ccc(C(=O)NO)cc3)ccc2c1 [givinostat]
# Procedure, shortened: as §1
# barasertib = compound: CCN(CCCOc1ccc2c(Nc3cc(CC(=O)Nc4cccc(F)c4)[nH]n3)ncnc2c1)CCOP(=O)(O)O [barasertib]
# Procedure, shortened: as §1
# [7] = compound: CC[C@@H]1C(=O)N(C)c2cnc(Nc3ccc(C(=O)NC4CCN(C)CC4)cc3OC)nc2N1C1CCCC1
# Procedure, shortened: as §1
# volasertib = compound: CC[C@@H]1C(=O)N(C)c2cnc(Nc3ccc(C(=O)N[C@H]4CC[C@H](N5CCN(CC6CC6)CC5)CC4)cc3OC)nc2N1C(C)C [volasertib]
# Procedure, shortened: as §1
# [8] = compound: CC[C@H](C)N1C=C(C2=C(C=C(C=C21)C3=CN=C(C=C3)N4CCNCC4)C(=O)NCC5=C(C=C(NC5=O)C)C)C
# Procedure, shortened: as §1
# epoxomicin = compound: CC[C@H](C)[C@@H](C(=O)N[C@@H]([C@@H](C)O)C(=O)N[C@@H](CC(C)C)C(=O)[C@]1(CO1)C)NC(=O)[C@H]([C@@H](C)CC)N(C)C(=O)C [epoxomicin]
# Procedure, shortened: as §1
# [9] = compound: CCn1c(C(=O)N(C2CC2)C2CC2)cc2c3c(ncn3C)c(Nc3cc(C)n(C)n3)nc21
# Procedure, shortened: as §1
# [10] = compound: CCn1cc(-c2ccnc3[nH]c(-c4cccc(CN(C)C)c4)cc23)c(-c2ccc(NC(=O)N(C)C)cc2)n1
# Procedure, shortened: as §1
# [11] = compound: CN(C)CC(=O)Nc1ccc2[nH]c(=O)c3ccccc3c2c1
# Procedure, shortened: as §1
# rosiglitazone = compound: CN(CCOC1=CC=C(C=C1)C[C@H]2C(=O)NC(=O)S2)C3=CC=CC=N3 (racemic) [rosiglitazone]
# Procedure, shortened: as §1
# [12] = compound: CN1C2=C(C3=C1C(=O)N(N=C3)CC4=CC(=CC=C4)N)SC(=C2)S(=O)C
# Procedure, shortened: as §1
# [13] = compound: CN1CCC(CNc2ccc3ncc(-c4cccc(OC(F)(F)F)c4)n3n2)CC1
# Procedure, shortened: as §1
# Sequence of UniProt Q9NSI8 (Q9NSI8 whole entry, looked up): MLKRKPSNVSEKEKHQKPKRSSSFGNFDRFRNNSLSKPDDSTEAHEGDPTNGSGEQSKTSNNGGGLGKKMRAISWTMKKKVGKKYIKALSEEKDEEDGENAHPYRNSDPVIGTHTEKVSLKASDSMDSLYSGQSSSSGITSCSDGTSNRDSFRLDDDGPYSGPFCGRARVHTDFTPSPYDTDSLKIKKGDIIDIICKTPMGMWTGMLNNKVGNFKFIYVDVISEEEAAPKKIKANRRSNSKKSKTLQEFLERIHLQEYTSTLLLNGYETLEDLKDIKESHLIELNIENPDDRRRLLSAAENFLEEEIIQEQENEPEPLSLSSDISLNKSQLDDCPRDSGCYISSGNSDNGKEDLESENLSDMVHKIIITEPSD
# Sequence of UniProt P18754 (P18754 whole entry, looked up): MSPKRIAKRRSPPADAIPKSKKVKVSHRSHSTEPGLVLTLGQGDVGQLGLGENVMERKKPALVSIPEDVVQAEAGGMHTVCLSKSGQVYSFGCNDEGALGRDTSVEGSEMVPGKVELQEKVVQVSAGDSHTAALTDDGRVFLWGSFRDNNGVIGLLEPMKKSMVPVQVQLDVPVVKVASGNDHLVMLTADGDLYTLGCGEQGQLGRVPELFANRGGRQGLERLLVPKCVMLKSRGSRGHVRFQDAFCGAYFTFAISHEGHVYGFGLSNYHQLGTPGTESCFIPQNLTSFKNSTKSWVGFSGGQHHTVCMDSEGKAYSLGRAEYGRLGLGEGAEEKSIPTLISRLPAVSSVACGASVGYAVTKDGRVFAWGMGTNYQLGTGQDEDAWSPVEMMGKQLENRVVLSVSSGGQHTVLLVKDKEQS
# Sequence of UniProt Q01974 (Q01974 whole entry, looked up): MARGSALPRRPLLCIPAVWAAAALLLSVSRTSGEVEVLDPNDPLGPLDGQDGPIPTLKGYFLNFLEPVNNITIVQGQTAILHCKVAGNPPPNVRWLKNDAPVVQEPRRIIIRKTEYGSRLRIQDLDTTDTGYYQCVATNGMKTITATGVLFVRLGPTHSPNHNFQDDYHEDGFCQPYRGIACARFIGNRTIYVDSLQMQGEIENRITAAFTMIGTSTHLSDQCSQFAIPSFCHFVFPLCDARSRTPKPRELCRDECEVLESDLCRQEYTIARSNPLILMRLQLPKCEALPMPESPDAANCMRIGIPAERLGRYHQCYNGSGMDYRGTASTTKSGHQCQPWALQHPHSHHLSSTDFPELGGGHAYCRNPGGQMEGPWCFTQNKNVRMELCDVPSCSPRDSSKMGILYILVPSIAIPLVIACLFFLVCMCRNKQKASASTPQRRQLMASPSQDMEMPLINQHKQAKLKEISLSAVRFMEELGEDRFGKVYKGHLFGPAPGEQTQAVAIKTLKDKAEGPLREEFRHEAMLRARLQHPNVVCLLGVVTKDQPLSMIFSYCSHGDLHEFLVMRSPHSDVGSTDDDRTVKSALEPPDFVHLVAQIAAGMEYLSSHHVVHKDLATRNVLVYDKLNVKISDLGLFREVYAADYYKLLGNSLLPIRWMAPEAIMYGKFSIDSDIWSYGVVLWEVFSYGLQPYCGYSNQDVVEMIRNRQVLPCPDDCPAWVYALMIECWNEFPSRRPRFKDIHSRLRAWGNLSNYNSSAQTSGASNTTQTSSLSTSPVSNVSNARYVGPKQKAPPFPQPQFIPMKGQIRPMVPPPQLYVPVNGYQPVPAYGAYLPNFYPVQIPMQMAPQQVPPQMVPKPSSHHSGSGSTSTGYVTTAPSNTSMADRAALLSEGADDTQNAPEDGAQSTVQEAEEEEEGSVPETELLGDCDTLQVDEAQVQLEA
# Sequence of UniProt Q8TD22 (Q8TD22 whole entry, looked up): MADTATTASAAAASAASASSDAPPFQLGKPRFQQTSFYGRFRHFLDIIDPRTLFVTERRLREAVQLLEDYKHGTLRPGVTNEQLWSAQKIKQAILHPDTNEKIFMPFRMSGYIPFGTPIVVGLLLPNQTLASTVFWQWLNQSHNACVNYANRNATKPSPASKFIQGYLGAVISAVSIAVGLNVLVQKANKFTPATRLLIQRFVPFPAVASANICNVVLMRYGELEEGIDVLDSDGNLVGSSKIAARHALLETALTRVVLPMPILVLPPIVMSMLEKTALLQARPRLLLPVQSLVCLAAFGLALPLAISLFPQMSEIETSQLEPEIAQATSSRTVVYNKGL
# Sequence of UniProt Q8WWV3 (Q8WWV3 whole entry, looked up): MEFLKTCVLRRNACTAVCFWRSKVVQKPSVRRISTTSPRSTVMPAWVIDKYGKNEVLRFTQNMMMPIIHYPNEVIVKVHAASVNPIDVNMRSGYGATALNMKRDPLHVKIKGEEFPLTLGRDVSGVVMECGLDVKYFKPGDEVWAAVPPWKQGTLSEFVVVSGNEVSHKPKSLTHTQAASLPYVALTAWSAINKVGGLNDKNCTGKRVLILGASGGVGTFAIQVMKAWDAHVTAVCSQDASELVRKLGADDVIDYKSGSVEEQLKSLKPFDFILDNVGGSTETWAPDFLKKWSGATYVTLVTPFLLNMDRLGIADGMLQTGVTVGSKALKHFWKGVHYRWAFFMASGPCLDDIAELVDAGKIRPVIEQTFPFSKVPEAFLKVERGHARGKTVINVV
# Sequence of UniProt Q8NBX0 (Q8NBX0 whole entry, looked up): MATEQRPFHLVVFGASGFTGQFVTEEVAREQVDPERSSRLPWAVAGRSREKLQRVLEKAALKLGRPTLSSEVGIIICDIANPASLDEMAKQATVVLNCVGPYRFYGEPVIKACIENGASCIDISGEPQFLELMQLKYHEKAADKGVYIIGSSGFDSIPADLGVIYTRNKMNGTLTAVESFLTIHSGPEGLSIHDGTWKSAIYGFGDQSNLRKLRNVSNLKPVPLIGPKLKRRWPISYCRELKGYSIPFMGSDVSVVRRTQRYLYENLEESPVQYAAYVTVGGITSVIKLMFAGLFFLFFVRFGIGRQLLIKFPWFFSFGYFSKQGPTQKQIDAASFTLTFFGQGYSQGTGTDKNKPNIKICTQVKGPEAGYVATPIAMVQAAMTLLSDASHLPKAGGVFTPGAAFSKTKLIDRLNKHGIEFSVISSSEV
# Sequence of UniProt Q92878 (Q92878 whole entry, looked up): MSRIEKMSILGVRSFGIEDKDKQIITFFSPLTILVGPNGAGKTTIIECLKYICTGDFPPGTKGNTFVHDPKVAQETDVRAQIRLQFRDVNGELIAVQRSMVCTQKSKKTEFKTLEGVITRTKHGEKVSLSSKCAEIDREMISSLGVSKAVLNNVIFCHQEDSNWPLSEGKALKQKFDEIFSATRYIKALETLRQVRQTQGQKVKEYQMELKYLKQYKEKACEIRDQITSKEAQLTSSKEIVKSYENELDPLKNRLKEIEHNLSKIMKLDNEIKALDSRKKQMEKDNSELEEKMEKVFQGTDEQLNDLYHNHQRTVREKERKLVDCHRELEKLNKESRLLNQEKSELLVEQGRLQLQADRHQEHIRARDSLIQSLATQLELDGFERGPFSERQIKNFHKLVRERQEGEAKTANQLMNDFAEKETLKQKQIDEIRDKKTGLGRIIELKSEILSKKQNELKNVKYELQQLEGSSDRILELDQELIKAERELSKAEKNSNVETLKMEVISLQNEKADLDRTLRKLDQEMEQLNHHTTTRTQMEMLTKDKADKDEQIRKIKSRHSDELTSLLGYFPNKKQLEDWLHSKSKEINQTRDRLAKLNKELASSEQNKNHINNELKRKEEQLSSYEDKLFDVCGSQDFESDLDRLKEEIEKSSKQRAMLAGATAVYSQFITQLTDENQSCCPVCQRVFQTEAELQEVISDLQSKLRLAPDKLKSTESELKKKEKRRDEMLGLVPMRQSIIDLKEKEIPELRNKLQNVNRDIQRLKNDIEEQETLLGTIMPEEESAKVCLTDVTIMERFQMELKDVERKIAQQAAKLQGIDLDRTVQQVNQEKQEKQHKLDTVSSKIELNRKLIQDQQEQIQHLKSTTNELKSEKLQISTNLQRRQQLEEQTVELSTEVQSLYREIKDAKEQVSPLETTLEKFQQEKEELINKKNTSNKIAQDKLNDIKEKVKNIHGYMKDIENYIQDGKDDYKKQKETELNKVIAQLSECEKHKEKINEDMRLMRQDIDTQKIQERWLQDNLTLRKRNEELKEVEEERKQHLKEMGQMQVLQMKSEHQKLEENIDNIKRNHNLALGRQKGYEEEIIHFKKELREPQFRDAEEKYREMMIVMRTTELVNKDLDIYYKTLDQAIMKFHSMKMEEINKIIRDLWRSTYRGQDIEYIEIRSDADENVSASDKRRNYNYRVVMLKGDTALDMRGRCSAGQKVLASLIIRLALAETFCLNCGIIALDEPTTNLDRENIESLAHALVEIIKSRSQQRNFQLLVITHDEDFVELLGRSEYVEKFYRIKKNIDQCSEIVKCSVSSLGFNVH
# Sequence of UniProt Q15418 (Q15418 whole entry, looked up): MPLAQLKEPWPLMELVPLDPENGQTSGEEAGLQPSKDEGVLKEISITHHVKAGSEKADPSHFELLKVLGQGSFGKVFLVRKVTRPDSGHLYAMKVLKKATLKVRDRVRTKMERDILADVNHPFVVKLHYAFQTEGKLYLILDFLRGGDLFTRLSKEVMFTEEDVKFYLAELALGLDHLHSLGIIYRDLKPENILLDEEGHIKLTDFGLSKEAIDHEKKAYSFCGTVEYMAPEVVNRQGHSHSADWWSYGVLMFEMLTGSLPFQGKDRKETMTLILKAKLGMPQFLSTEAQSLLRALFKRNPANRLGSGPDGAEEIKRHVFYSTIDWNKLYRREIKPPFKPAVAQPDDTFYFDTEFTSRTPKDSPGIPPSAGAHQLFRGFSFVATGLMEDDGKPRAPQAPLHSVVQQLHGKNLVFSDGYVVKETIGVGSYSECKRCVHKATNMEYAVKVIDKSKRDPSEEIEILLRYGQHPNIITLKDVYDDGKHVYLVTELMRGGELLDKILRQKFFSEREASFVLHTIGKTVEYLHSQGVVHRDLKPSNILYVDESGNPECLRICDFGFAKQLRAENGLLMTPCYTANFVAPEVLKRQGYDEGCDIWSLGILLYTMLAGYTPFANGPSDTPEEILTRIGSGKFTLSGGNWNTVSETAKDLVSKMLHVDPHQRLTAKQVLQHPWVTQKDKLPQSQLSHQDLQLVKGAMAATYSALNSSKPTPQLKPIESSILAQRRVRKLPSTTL
Target,log2 fold change [1],log2 fold change [2],log2 fold change [3],log2 fold change [4],log2 fold change (Nexturastat A),log2 fold change (vemurafenib),log2 fold change [5],log2 fold change [6],log2 fold change (givinostat),log2 fold change (barasertib),log2 fold change [7],log2 fold change (volasertib),log2 fold change [8],log2 fold change (epoxomicin),log2 fold change [9],log2 fold change [10],log2 fold change [11],log2 fold change (rosiglitazone),log2 fold change [12],log2 fold change [13]
RCC1 isoform 2 (UniProt P18754),0.197,-0.129,0.073,0.055,-0.027,0.13,0.104,0.111,0.087,0.053,-0.037,-0.063,0.044,0.118,-0.185,-0.02,0.168,0.053,-0.09,0.11
RPS6KA1 isoform 2 (UniProt Q15418),-0.016,-0.187,0.033,0.078,0.004,0.016,0.046,0.071,-0.141,0.029,-0.223,-0.212,0.053,0.071,0.127,-0.146,0.026,0.044,-0.032,-0.438 (active)
RB1 (UniProt P06400),0.016,-0.011,0.034,0.003,-0.1,-0.01,-0.008,-0.026,-0.02,-0.004,0.018,0.034,0.016,0.041,-0.016,-0.05,0.008,0.009,-0.064,-0.265 (active)
SAAL1 (UniProt Q96ER3),0.004,-0.008,0.006,0.009,-0.078,-0.017,0.035,-0.014,-0.059,0.046,-0.167,-0.245 (active),0.001,0.025,-0.038,0.025,-0.025,0.051,-0.012,-0.219
RIOK3 (UniProt O14730),0.026,0.021,0.009,0.014,-0.094,-0.012,-0.012,0.011,-0.003,-0.003,0.084,0.04,-0.01,0.072,0.001,-0.053,-0.011,0.024,-0.023,-0.041
ROR2 (UniProt Q01974),0.022,-0.061,0.001,-0.009,-0.109,0.018,0.007,0.078,0.033,0.003,-0.107,-0.123,0.129,0.035,-0.012,-0.015,-0.01,0.036,-0.069,-0.089
SKP1 (UniProt P63208),0.095,0.048,0.094,0.017,-0.052,-0.036,0.008,-0.032,-0.05,-0.021,-0.012,-0.02,-0.027,0.034,0.035,-0.035,-0.019,-0.02,-0.126,0.244
RPA1 (UniProt P27694),0.028,-0.047,-0.002,0.05,0.044,0.039,0.125,0.104,0.069,0.068,-0.108,-0.326 (active),0.083,0.09,-0.028,-0.02,0.044,0.063,-0.048,-0.079
RPS4X (UniProt P62701),0.019,0,-0.027,-0.055,0.214,-0.106,-0.08,0.213,0.021,-0.101,0.173,0.419,0.056,-0.22,0.032,0.108,-0.089,-0.086,0.177,0.148
SCCPDH (UniProt Q8NBX0),0.147,-0.092,0.074,0.037,-0.232,-0.016,-0.123,0.016,0.183,0.046,0.083,0.158,-0.06,-0.024,0.008,-0.07,0.039,0.022,-0.194,0.216
SAMSN1 isoform 3 (UniProt Q9NSI8),0.014,-0.011,0.029,0.017,-0.027,-0.001,0.029,0,0.02,0.042,-0.069,-0.153,0.026,0.018,-0.02,-0.065,0.017,0.067,0,-0.253 (active)
RTN4IP1 (UniProt Q8WWV3),0.253,-0.033,0.294,0.119,-0.061,0.034,-0.041,-0.218,-0.081,0.031,-0.118,-0.196,-0.059,-0.02,0.009,-0.079,-0.003,0.965 (active),-0.219,-0.12
SFXN5 (UniProt Q8TD22),-0.013,0,0.049,0.024,-0.026,0.135,0.012,0.012,0.124,0.057,0.048,-0.034,0.022,-0.009,-0.012,-0.039,0.006,0.007,-0.209,0.063
RAD50 isoform 2 (UniProt Q92878),0,-0.024,0.004,0.009,-0.005,0.027,0.038,0.014,0.026,0.033,-0.069,-0.228 (active),0.041,0.041,-0.012,-0.001,0.025,0.031,-0.03,-0.074
RAC1 (UniProt P63000),0.14,-0.002,-0.055,0.241,-0.021,-0.046,-0.008,0.032,-0.059,-0.026,-0.024,0.03,0.026,0.019,0.019,0.044,0.05,0.069,-0.067,0.35 (active)
RPS12 (UniProt P25398),0.036,0.006,-0.013,-0.027,0.038,-0.057,-0.035,0.073,-0.035,-0.059,0.108,0.219,0.038,-0.021,-0.002,0.063,-0.028,-0.037,0.064,0.079
